Assay results published in PubChem BioAssay (Tox21).
Results filed as inconclusive are left out. The source made the active and inactive calls. Calls follow the shape of the dose curve; as a rule, active = well fitted activation curve with a large enough effect in the signal ratio in the repeat runs (not every such curve was filed as active); inconclusive = weak or mixed curves, or effect the other way; inactive = no such curve, though single readings can be large or run the other way; the % refers to the signal ratio.

These compounds were tested against Glucocorticoid receptor (Homo sapiens) (UniProt P04150) (assay: qHTS assay to identify small molecule agonists of the glucocorticoid receptor (GR) signaling pathway (AID 720691)). Settings: GR-bla HeLa, beta-lactamase reporter ratio, 18 h; series mostly up to 62.4 µM.
Source text: U.S. Tox21 Program National Center for Advancing Translational Sciences [NCATS] NIH Chemical Genomics Center [NCGC] U.S. Environmental Protection Agency [EPA] National Institutes of Environmental Health Sciences [NIEHS] National Toxicology Program [NTP] U.S. Food and Drug Administration [FDA] Tox21 Assay Overview: The Glucocorticoid receptor (GR) is one of the members of the nuclear receptor family of ligand-dependent transcription factors. GR plays a critical role in carbohydrate, protein and lipid metabolisms and programmed cell death. CellSensor GR-bla HeLa cell line (Invitrogen) contains a beta-lactamase reporter gene under the control of the glucocorticoid response element stably integrated into HeLa cells, a cervical cancer cell line that expresses glucocorticoid receptor. The activation of the reporter gene under culture conditions can be detected by fluorescence intensity. This cell line has been used to screen the Tox21 10K compound library and to identify the compounds that activate the GR signaling.
Tox21 Assay Protocol Summary: The GR-bla HeLa cells were dispensed at 1500 cells/6 ul/well in 1536-well black wall/clear bottom plates using a Multidrop Combi (ThermoFisher Scientific, Waltham, MA) dispenser. After the assay plates were incubated at a 37 C/5% CO2 incubator for 4 hours, 23 nL of compounds dissolved in DMSO, positive controls or DMSO only was transferred to the assay plate by a pintool station (Kalypsys, San Diego, CA). The plates were incubated at 37 C for 18 hours. After 1 uL of LiveBLAzerTM B/G FRET substrate was added using a Flying Reagent Dispenser (Aurora Discovery, San Diego, CA), the plates were incubated at room temperature for 2 hours, and fluorescence intensity was measured by an Envision plate reader (PerkinElmer, Shelton, CT).

Glucocorticoid receptor (Homo sapiens), sequence (P04150 whole entry, looked up): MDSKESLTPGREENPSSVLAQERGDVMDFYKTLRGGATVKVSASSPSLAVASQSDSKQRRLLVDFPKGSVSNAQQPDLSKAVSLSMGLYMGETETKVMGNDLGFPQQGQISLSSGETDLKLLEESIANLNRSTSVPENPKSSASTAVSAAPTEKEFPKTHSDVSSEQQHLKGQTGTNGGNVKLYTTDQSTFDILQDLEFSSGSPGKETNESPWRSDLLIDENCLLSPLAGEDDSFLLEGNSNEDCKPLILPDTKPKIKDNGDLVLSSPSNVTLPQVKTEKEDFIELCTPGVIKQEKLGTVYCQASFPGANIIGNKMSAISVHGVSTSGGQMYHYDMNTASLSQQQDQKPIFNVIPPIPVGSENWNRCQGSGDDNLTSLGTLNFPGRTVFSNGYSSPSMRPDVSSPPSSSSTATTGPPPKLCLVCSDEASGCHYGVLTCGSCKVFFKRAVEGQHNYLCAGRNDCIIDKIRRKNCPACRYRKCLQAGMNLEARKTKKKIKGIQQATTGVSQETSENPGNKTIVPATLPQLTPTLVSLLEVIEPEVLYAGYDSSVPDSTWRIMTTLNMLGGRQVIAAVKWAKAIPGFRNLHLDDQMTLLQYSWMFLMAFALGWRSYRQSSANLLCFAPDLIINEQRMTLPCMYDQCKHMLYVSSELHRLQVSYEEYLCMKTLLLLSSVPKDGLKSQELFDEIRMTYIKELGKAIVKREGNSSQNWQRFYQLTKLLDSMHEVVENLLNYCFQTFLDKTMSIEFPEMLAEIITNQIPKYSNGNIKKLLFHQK

Structure (SMILES)	outcome
O=C(CCCN1CCC(n2c(=O)[nH]c3ccccc32)CC1)c1ccc(F)cc1	inactive
CCOC(=O)NC(=S)Nc1ccccc1NC(=S)NC(=O)OCC	inactive
O=[N+]([O-])c1cccc2cccnc12	inactive
CC1=C(C(=O)Nc2ccccc2)S(=O)(=O)CCO1	inactive
CCS(=O)(=O)C(C)(C)S(=O)(=O)CC	inactive
CS(=O)(=O)c1cc(C(F)(F)F)ccc1C(=O)c1cnoc1C1CC1	inactive
CCNc1nc(NC(C)C)nc(OC)n1	inactive
CCC#N	inactive
C[C@]12CC[C@H]3[C@@H](CC=C4C[C@@H](O)CC[C@@]43C)[C@@H]1CC[C@@H]2O	inactive
COC(=O)C(c1ccccc1)C1CCCCN1 (stereo not given)	inactive
CC(C)NCC(O)c1ccc(N)c(C#N)c1 (stereo not given)	inactive
O=CNC(N1CCN(C(NC=O)C(Cl)(Cl)Cl)CC1)C(Cl)(Cl)Cl (stereo not given)	inactive
Cc1nnc2n1-c1sc(CCC(=O)N3CCOCC3)cc1C(c1ccccc1Cl)=NC2	inactive
Nc1cnn(-c2ccccc2)c(=O)c1Cl	inactive
Cc1ncc2n1-c1ccc(Cl)cc1C(c1ccccc1F)=NC2	inactive
CC(C)CP(=S)(S)CC(C)C	inactive
CC(C)CC#N	inactive
CC(=O)C(Cl)Cl	inactive
CN/C(=N\[N+](=O)[O-])NCC1CCOC1 (stereo not given)	inactive
CC(CCc1ccccc1)NC(C)C(O)c1ccc(O)cc1 (stereo not given)	inactive

Structure (SMILES)	outcome
CCCCOC(=O)[C@@H](C)Oc1ccc(Oc2ccc(C#N)cc2F)cc1	inactive
ClC(Br)Br	inactive
O=[N+]([O-])c1cccc2c([N+](=O)[O-])cccc12	inactive
CN1C[C@@H](NS(=O)(=O)N(C)C)C[C@@H]2c3cccc4c3c(cn4C)C[C@H]21	inactive
CC(=O)CCc1ccc2c(c1)OCO2	inactive
C#CCN1C(=O)COc2cc(F)c(N3C(=O)C4=C(CCCC4)C3=O)cc21	inactive
O=C(Cc1ccccc1)OCc1ccccc1	inactive
C[N+](=O)[O-]	inactive
ClC(Cl)C(Cl)Cl	inactive
O=C(Nc1ccccc1)c1ccccc1I	inactive
COP(=S)(OC)Oc1c(Cl)cc(C)cc1Cl	inactive
BrCCCCCCBr	inactive
COc1ncc(F)c2nc(S(=O)(=O)Nc3c(F)cccc3F)nn12	inactive
N#CCBr	inactive
O=S(=O)(O)C(F)(F)C(F)(F)C(F)(F)C(F)(F)C(F)(F)C(F)(F)F	inactive
C[C@]1(O)CC[C@H]2[C@@H]3CCC4=CC(=O)CC[C@]4(C)[C@@]3(F)[C@@H](O)C[C@@]21C	inactive
[Cl][Sn]([Cl])([Cl])[Cl]	inactive
CC1CCCCC1NC(=O)Nc1ccccc1 (stereo not given)	inactive
CCC(Cl)[N+](=O)[O-] (stereo not given)	inactive
CCC/C(=N\OCC)C1=C(O)CC(CC(C)SCC)CC1=O (stereo not given)	inactive
